The source of these data is PubChem BioAssay (NCI).

Test systems include SN12C renal; UO-31 renal; TK-10 renal; ACHN renal; CAKI-1 renal; A498 renal; CCRF-CEM leukemia; MOLT-4 leukemia; SK-MEL-2 melanoma.
Common to all, as to test: NCI-60 one-dose screen, 48 h (100 = growth as untreated, 0 = no growth, -100 = all killed)
Conditions in all cases: 10 µM unless noted

About 83,000 compounds went through this panel and 20% of them were active in at least one assay; those are over-represented in the sample as a whole.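 A percent growth of 40 corresponds to 60% growth inhibition; 0 means no net growth; -100 means all cells died. Active threshold: below 10.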 Values without a mark were called inactive. The source made the active and inactive calls.

Turning to `COc1ccc(C(=O)c2sc3nc4c(c(C(F)(F)F)c3c2N)CN(C(C)=O)CC4)cc1OC`, the growth is 93.7% with SN12C renal; 46.3% in the assay with UO-31 renal; 86% in the assay on TK-10 renal; 79.1% with ACHN renal; 80% in the assay on CAKI-1 renal; 58.1% in the assay with A498 renal. Besides, the growth was 82.6% with CCRF-CEM leukemia and 79.2% in the assay with MOLT-4 leukemia.
In the case of `COc1cc(-c2cc(-c3nc4ccc(Cl)cc4[nH]3)[nH]n2)cc(OC)c1OC`, the growth with SK-MEL-2 melanoma is 55.8%; with SN12C renal it was 68.3%; in the assay with UO-31 renal, 20.6%; in the assay on TK-10 renal, 67.1%; in the assay on CAKI-1 renal, 35.1%; with A498 renal, 39.2%. The growth in the assay with CCRF-CEM leukemia was 7.12% (active); in the assay on MOLT-4 leukemia, 4.79% (active).
Consider `Cc1cccc(NC(=O)c2sc3nc4c(cc3c2N)C(=O)CCC4)c1`, for which the growth in the assay on SK-MEL-2 melanoma was 64.7%; with SN12C renal, 44.2%; in the assay on UO-31 renal, 41.2%; in the assay on TK-10 renal it was 75.6%; in the assay on ACHN renal, 51.9%; in the assay on A498 renal, -12.2% (active). Besides, the growth is 25.4% with CCRF-CEM leukemia and 51.1% in the assay on MOLT-4 leukemia.
With `COc1cccc(/C=C2/C(=O)N(Cc3ccco3)SC2=S)c1OC`, the growth with SK-MEL-2 melanoma is 93.1%; with SN12C renal it was 97.6%; in the assay on UO-31 renal, 93.4%; in the assay with TK-10 renal, 117%; with ACHN renal, 102%; in the assay with A498 renal, 102%. For the same compound, the growth with CCRF-CEM leukemia is 68.3%; in the assay with MOLT-4 leukemia it was 92.1%.
Turning to `Cc1ccc(Nc2c(C(N)=O)cnc3ccc(-c4csc(N)n4)cc23)cc1`, the growth with SK-MEL-2 melanoma was 110%; in the assay on SN12C renal, 108%; in the assay on UO-31 renal, 88.7%; in the assay with TK-10 renal, 96.2%; with ACHN renal it was 84.7%; with A498 renal it was 73.3%. Further, the results for the growth in the assay on CCRF-CEM leukemia and with MOLT-4 leukemia were 104% and 95.3%, respectively.
Take `COc1cc(-c2cnc3nonc3n2)c(OC)c2c1OCO2`: the growth is 98.1% in the assay on SK-MEL-2 melanoma; 100% in the assay on SN12C renal; 85.5% with UO-31 renal; 107% with TK-10 renal; 99.1% with CAKI-1 renal; 88.3% in the assay with A498 renal. Also, the growth is 85.3% in the assay on CCRF-CEM leukemia and 83.9% in the assay with MOLT-4 leukemia.
As to `Cn1cc(-c2ccc(-c3cn(C)c4ncccc34)[nH]2)c2cccnc21`, the growth is 75.6% in the assay on SN12C renal; -81.3% (active) in the assay with UO-31 renal; -30% (active) in the assay on TK-10 renal; 4.29% (active) with ACHN renal; 54.6% with CAKI-1 renal; 83.3% with A498 renal. Also, the growth in the assay on CCRF-CEM leukemia is 28.3%.
On to `Nc1c(C(=O)Nc2ccccc2Cl)sc2nc3c(cc12)CCCCCC3`, for which the growth is 46.2% in the assay on SK-MEL-2 melanoma; -8.93% (active) in the assay on UO-31 renal; 24.2% with TK-10 renal; 10.1% in the assay on ACHN renal; 57.7% with CAKI-1 renal; 50.1% with A498 renal. Moreover, the values for the growth in the assay with CCRF-CEM leukemia and in the assay on MOLT-4 leukemia were 25.5% and 39.8%, respectively.
In the case of `COC1C/C(=N\O)C2OC(c3ccccc3)OCC2O1` (stereo unspecified), the growth in the assay on SK-MEL-2 melanoma is 93.3%; in the assay with SN12C renal it was 104%; with UO-31 renal it was 87.2%; in the assay on TK-10 renal it was 112%; with ACHN renal, 108%; in the assay on CAKI-1 renal it was 97.9%. In addition, the growth was 89.9% in the assay on A498 renal and 97.6% in the assay with MOLT-4 leukemia.
For `COc1ccc2nc3cc(Cl)ccc3c(N3CCN(c4ccnc(N5CCOCC5)n4)CC3)c2c1`, the growth is 32.3% with SN12C renal; 57.2% with UO-31 renal; 63.7% with TK-10 renal; 27.4% in the assay on ACHN renal; 59.7% in the assay with CAKI-1 renal; 60.6% with A498 renal. For the same compound, the growth in the assay with CCRF-CEM leukemia was -18.4% (active).
Consider `O=C(/C=C/c1ccc(B(O)O)cc1)/C=C/c1ccc(B(O)O)cc1`, for which the growth with SK-MEL-2 melanoma was 110%; in the assay on SN12C renal it was 57.5%; with UO-31 renal, -72.3% (active); in the assay on TK-10 renal, 99.3%; in the assay on ACHN renal, 86.8%; in the assay with A498 renal it was 71.1%. Moreover, the growth was 25% with CCRF-CEM leukemia and 51% with MOLT-4 leukemia.
For the compound `COc1ccc(-c2nc(Nc3cc(C)[nH]n3)c3ccccc3n2)cc1`, the growth in the assay with SK-MEL-2 melanoma was 59.7%; with SN12C renal, 40.1%; with UO-31 renal it was 41%; with TK-10 renal it was 53.3%; in the assay with CAKI-1 renal, 15.9%; with A498 renal, -18.1% (active). Further, the growth is 49.3% in the assay with CCRF-CEM leukemia and 69.8% with MOLT-4 leukemia.
Consider `O=c1c2cccc3c(NC4CCCCC4)ccc(c32)c2nc3ccccc3n12`, for which the growth was 87% in the assay on SN12C renal; 41.4% with UO-31 renal; 77.4% with TK-10 renal; 72.9% with ACHN renal; 47.2% in the assay with CAKI-1 renal; 99.1% in the assay on A498 renal. The growth in the assay on CCRF-CEM leukemia is 65.4%; with MOLT-4 leukemia, 49.8%.
As to `CCCCCCCCCCCCS(=O)CC(C)O` (stereo unspecified), the growth is 112% in the assay on SK-MEL-2 melanoma; 106% in the assay on SN12C renal; 95.3% with UO-31 renal; 125% in the assay with TK-10 renal; 105% in the assay on ACHN renal; 110% in the assay on CAKI-1 renal. The growth in the assay on CCRF-CEM leukemia was 101%; with MOLT-4 leukemia, 96.7%.
With `COc1ccc(C2CC(=O)Nc3c2c(C)nn3-c2nc3ccccc3[nH]2)cc1` (stereo unspecified), the growth in the assay on SK-MEL-2 melanoma is 100%; in the assay on SN12C renal, 103%; in the assay on UO-31 renal it was 34.3%; with TK-10 renal it was 116%; with CAKI-1 renal it was 101%; in the assay with A498 renal it was 41.6%. In addition, the growth with CCRF-CEM leukemia was 10.1%; in the assay with MOLT-4 leukemia it was -44.6% (active).
As to `O=C(O)C(O)C(O)C(=O)O.[NH-]C1CCCCC1[NH-].[Pt+2]` (stereo unspecified), the growth in the assay on SK-MEL-2 melanoma is 109%; with SN12C renal it was 106%; in the assay with UO-31 renal it was 97.9%; in the assay on TK-10 renal it was 113%; in the assay with ACHN renal it was 101%; with A498 renal, 125%. In addition, the growth with CCRF-CEM leukemia was 112%; in the assay on MOLT-4 leukemia, 105%.
